Results on 94 compounds are retold here after PubChem BioAssay AID2314 (National Center for Advancing Translational Sciences (NCATS), 2010).

Hit rate of the full screen: of about 300,000 compounds, about 37,000 (12%) were called active. This is one part of a sample in which actives are shown more often than they occur. No stated cut-off is given here; in the data, active means max response mostly above about 13% (no sharp cut-off); inactive means mostly below about 14%.

The assay is described as follows: Cycloheximide Counterscreen for Small Molecule Inhibitors of Shiga Toxin. Further: read at 38.3 µM for the half of the compounds with a filed dose; 0% is about no effect. Conditions: cell reporter, cycloheximide protein synthesis inhibition counterscreen; active compounds read high. (A counterscreen serves to expose hits that act by an unwanted route or on another target.)
As to `O=C(NC(=S)NC1CCSC1=O)c1ccccc1F` (centres undefined), the max response is 24.5% (active).
To `CN(c1ccccc1)c1nc(N)c([N+](=O)[O-])c(NCc2ccco2)n1` belongs 1.96% (inactive).
The same measure for `Cc1ccc(S(=O)(=O)NCC(=O)N2CCN(c3ccccn3)CC2)cc1`: -5.16% (inactive).
To `O=C(OCC(=O)c1cccs1)c1ccc([N+](=O)[O-])o1` belongs 3% (inactive); to `O=C(NCC(=O)N1CCN(c2ccccc2F)CC1)c1cccs1`, 23.4% (active); to `COc1ccc(-c2c3c(=O)n(C)c(=O)n(C)c3cn2NC(C)=O)cc1`, -6.45% (inactive).
Regarding `COC(=O)c1cc(NC(=O)c2nn(C)c(=O)c3ccccc23)cc(C(=O)OC)c1`, the max response is -2.61% (inactive).
To `Cc1cccc(N(Cc2ccccc2)C(=O)c2ccccc2F)c1` belongs 13.7% (inactive); to `Cc1cccc(N2C(=O)CC(SC(N)=Nc3ccccc3)C2=O)c1` (centres undefined), 6.82% (inactive); to `CCOc1ccc(C(=O)Nc2ccncc2)cc1`, 23.7% (active).
To `CCOC(=O)C1CCCN(C(=O)c2cncc(Br)c2)C1` (centres undefined) belongs -3.79% (inactive).
The same measure for `c1ccc(CSCCc2ccncc2)cc1`: 7.75% (inactive); for `CCNS(=O)(=O)c1ccc(NC(=O)c2cncc(Br)c2)cc1`: -2.2% (inactive); for `CCOC(=O)N1CCN(C(=O)c2ccc3c(c2)N(Cc2ccc(C)cc2)CCS3)CC1`: -0.464% (inactive).
For the compound `Cc1c(Cl)cnc(NC(=O)COC(=O)c2ccc(S(=O)(=O)NCc3ccco3)cc2)c1Cl`, the max response was -0.376% (inactive).
Regarding `O=C(NNC(=S)Nc1ccc(Br)cc1Cl)c1ccco1`, the max response is 43.8% (active).
The same measure for `CCCCNC(=O)CN1C(=O)NC(Cc2ccccc2)(Cc2ccccc2)C1=O`: -4.58% (inactive).
In the case of `CCC(C)(C)n1nnnc1CN1CCN(c2nc3ccc(C)cc3cc2C#N)CC1`, the max response was -1.82% (inactive).
To `CSc1ccc(/C=C/C(=O)NC23CC4CC(CC(C4)C2)C3)cc1` belongs 49.9% (active); to `Cc1ccc(NC(=O)CCC(=O)c2ccc(Br)cc2)cc1`, -1.06% (inactive).
The same measure for `CCCc1cc(=O)n2[nH]c(C)c(-c3ccc(Cl)cc3)c2n1`: -2.56% (inactive); for `COc1ccc(-c2[nH]ncc2CN(Cc2nccn2C)C(C)C)cc1F`: 0.417% (inactive).
To `Cc1c(CN2CC[C@@H](N3CCN(c4ccccn4)CC3)[C@H](O)C2)[nH]c2ccc(F)cc12` belongs 1.28% (inactive).
Turning to `CN(C)C(=O)CCC(=O)N1CCCCC1C(=O)Nc1ccc(Oc2ccccc2F)cc1` (centres undefined), the max response was -1.6% (inactive).
To `Cc1ccc(C)c(NC(=S)NCC(c2cccnc2)N2CCOCC2)c1` (centres undefined) belongs -3.15% (inactive); to `COc1ccc(-n2ncc3c(N4CCCc5ccccc54)ncnc32)cc1`, 44.9% (active); to `Cc1c(-c2nn(C)c(=O)c3ccccc23)oc2ccc(F)cc2c1=O`, -8.42% (inactive).
The same measure for `Cc1cccc(CSc2nnc(NC(=O)CSc3nnc(C)s3)s2)c1`: 10.9% (inactive).
To `CCc1ccc2oc(-c3ccc(N)cc3)nc2c1` belongs 38.2% (active); to `O=C(Nc1ccc(S(=O)(=O)NCC2CCCO2)cc1)c1ccc(F)cc1` (centres undefined), -1.11% (inactive).
On to `CC/C(=N\NC(=O)c1ccccc1Cl)c1ccc(Br)s1`, for which the max response is -0.594% (inactive).
To `COc1ccccc1OCC(=O)OCn1c(SC)nnc(C)c1=O` belongs -1.41% (inactive); to `CN(C(=O)c1ccccc1)c1nccnc1C#N`, -1.74% (inactive); to `CCN(CC)c1ccc(NC(=O)c2ccc(Cl)nc2)cc1`, 16.7% (active).
Regarding `COCCNC(=O)Nc1ccc2nc(-c3ccco3)c(-c3ccco3)nc2c1`, the max response is -4.08% (inactive).
On to `CC1(C)CC(CCC(=O)Nc2ccccc2Cl)C(=O)O1` (centres undefined), for which the max response was 5.32% (inactive).
The same measure for `CCSc1nc2sc3c(c2c(=O)[nH]1)CC(C)(C)OC3`: 0.89% (inactive); for `CN(C)C(=O)Cn1c(=O)n(S(=O)(=O)c2ccccc2)c2ccccc21`: -2.7% (inactive).
Regarding `CCOC(=O)[C@@H]1[C@H]2COc3cc(OC)ccc3[C@H]2N2C(=O)N(c3ccc(F)cc3)C(=O)[C@]12C`, the max response was 0.485% (inactive).
The same measure for `Cc1cccc(N=C2NC(=O)/C(=C/c3cn(C)c4ccccc34)S2)c1`: 3.29% (inactive); for `Cc1cccc(-n2ncc(Cl)c(Cl)c2=O)c1`: -10% (inactive).
Turning to `NC(=O)c1cc2ccccc2o/c1=N/NC(=O)c1cccc(F)c1`, the max response was 8.31% (inactive).
Take `C=CCn1c(SCC(=O)NCCCO)nc2sc3c(c2c1=O)CCC3`: the max response is -2.04% (inactive).
The same measure for `COc1cccc(CNc2nc3nc4c(c(=O)n3[nH]2)CCC4)c1`: -3.21% (inactive).
The same measure for `Cc1ccnc2nc(C(=O)Nc3nnc(-c4ccccc4)o3)nn12`: 23.5% (active).
To `O=C(CNCc1ccc(F)cc1)Nc1ccccc1-c1ccccc1` belongs -4.19% (inactive); to `CC(=O)C1=C(C)NC(=O)NC1c1ccc2c(c1)OCO2` (centres undefined), 0.903% (inactive).
For the compound `O=C(Nc1ccc(F)cc1)c1ccc(S(=O)(=O)NCc2cccnc2)cc1`, the max response was 13% (inactive).
To `Cc1ccccc1C(=O)Nc1ccc(N2CCCCCC2)cc1` belongs 19% (active); to `Cn1cccc1C(=O)NC(=O)COC(=O)Cc1coc2ccc3ccccc3c12`, 4.33% (inactive); to `CCn1c(=N)c(C(=O)NCCCOC)cc2c(=O)n3cccc(C)c3nc21`, -3.15% (inactive).
The same measure for `COCCCn1c(-c2cccs2)nc2nc3ccccc3nc21`: 8.97% (inactive); for `O=C(NCCc1ccc(Cl)cc1)C1CCCN1C(=O)NCc1ccccc1` (centres undefined): -1.54% (inactive); for `CN1CCN(S(=O)(=O)c2cccc(C(=O)Nc3cccc(S(N)(=O)=O)c3)c2)CC1`: 5.45% (inactive).
The same measure for `COc1ccc(/C=N/Nc2ccccc2C(=O)O)cc1`: 38.9% (active); for `CCS(=O)(=O)Nc1cccc(-c2cc(-c3ccccc3)c3cc(C)ccc3n2)c1`: -0.522% (inactive).
For `O=C(NC1CC1)c1ccc2c(c1)NC(=O)c1ccccc1S2`, the max response is 0.906% (inactive).
Consider `CN(C)c1nc(-c2cccnc2)nc(-c2ccc(Cl)cc2)c1C#N`, for which the max response was -4.98% (inactive).
For the compound `C[C@H]1CCC(=O)N([C@H](CSc2ccccc2)Cc2ccccc2)CC1`, the max response is 6.38% (inactive).
To `Cc1ccc(S(=O)(=O)N2CCN=C2SCc2c(F)cccc2Cl)cc1` belongs 0.957% (inactive).
With `Cc1cccc(NC(=O)c2nnn(-c3cccc(C(F)(F)F)c3)c2N)c1`, the max response is 19.9% (inactive).
To `CC(C)c1ccc(-c2noc(C3CCCN(S(C)(=O)=O)C3)n2)cc1` (centres undefined) belongs 39.9% (active); to `COc1cccc(NC(=O)C2C(c3ccccc3)C2(Cl)Cl)c1` (centres undefined), 1.73% (inactive); to `Cc1c(C)c(C)c(S(=O)(=O)NCCc2ccccn2)c(C)c1C`, -3.58% (inactive).
The same measure for `CC(C)c1cc(C(N)=O)c(NC(=O)c2cccc(COc3ccc(Br)cc3)c2)s1`: 142% (active).
To `COc1ccc(-n2cc(-c3ccccc3)c3c(=S)nc[nH]c32)cc1` belongs -2.8% (inactive); to `CC(C)N(C(=O)c1ccc(-c2ccccc2F)cc1)C(C)C`, -2.02% (inactive); to `CCOC(=O)C(NS(=O)(=O)c1ccc(C)cc1)(C(F)(F)F)P(=O)(OCC(C)C)OCC(C)C` (centres undefined), -2.77% (inactive).
`Cc1nc2sccn2c(=O)c1S(=O)(=O)NCCc1ccccc1`: the max response was -3.53% (inactive).
To `CC(=O)c1ccc(N2CCN(CC(=O)Nc3ccccc3N3CCOCC3)CC2)cc1` belongs -0.941% (inactive); to `COC(=O)c1c(NC(=O)c2ccccc2F)sc2c1C(C(=O)OC)CC2` (centres undefined), 7.34% (inactive).
The same measure for `O=C(Cc1ccc(Br)cc1)NCCN1CCOCC1`: -13% (inactive); for `Cn1c(CCc2ccccc2)nnc1SCC(N)=O`: -1.26% (inactive).
Regarding `Cc1cccc(OCC(=O)NC2CC(C)(C)NC(C)(C)C2)c1`, the max response is -1.93% (inactive).
To `Nc1ccn(C2CC(O)C(CO)O2)c(=O)n1` (centres undefined) belongs -1.51% (inactive); to `COc1cccc(CN2CCN(Cc3ccc4cccc(F)c4n3)CC2CCO)c1` (centres undefined), -3.47% (inactive).
To `CCCCN1C(=O)/C(=C2/Sc3ccc(Cl)cc3N2CC)SC1=S` belongs -0.782% (inactive); to `CC1CN(C(=S)Nc2ccccc2F)CC(C)O1` (centres undefined), 1.94% (inactive).
To `Cc1cccc(/C(N)=N/OC(=O)c2ccccc2Cl)c1` belongs 37% (active); to `Cc1ccc(-c2noc(CNC(=O)c3ccoc3C)n2)cc1`, 11% (inactive).
As for `O=C(Nc1ccc(Br)cn1)C1CCN(S(=O)(=O)c2cccs2)CC1`, the max response was 2.63% (inactive).
The same measure for `Cc1onc(-c2ccccc2Cl)c1C(=O)OCC(=O)c1ccccc1`: 38.6% (active).
The same measure for `CC(=O)Nc1ccc(S(=O)(=O)Nc2cccc(NC(=O)C(C)(C)C)c2)cc1`: 4.2% (inactive); for `Cc1scc(C(=O)NNC(=S)NCC(C)C)c1C`: -0.894% (inactive).
The same measure for `COC(=O)c1c(C)[nH]c(C)c1-c1ccc([N+](=O)[O-])cc1`: -6.3% (inactive); for `CCC(NC(=O)c1ccccc1NC(=O)c1ccccc1)C(=O)NNC(=O)CSc1nc2ccccc2o1` (centres undefined): 16.5% (active); for `Cc1cc2c(cc1S(=O)(=O)NCc1ccc(Cl)cc1)OCC(=O)N2`: 1.87% (inactive).
For the compound `Cc1cccc(C(=O)NC(=S)N2CCN(c3ccc([N+](=O)[O-])cc3)CC2)c1`, the max response was -1.96% (inactive).
The same measure for `N=C1C(c2nc3ccccc3s2)=C(O)CN1NC(=O)c1ccc([N+](=O)[O-])cc1`: 38.2% (active).
To `COc1ccc(/C=C2/S/C(=N/N=C3\CC4CCC3(C)C4(C)C)NC2=O)cc1` (centres undefined) belongs 8.52% (inactive).
The same measure for `CCOC(=O)Cc1csc(NC(NC(=O)OCC)(C(F)(F)F)C(F)(F)F)n1`: -0.89% (inactive).
With `COc1ccccc1/C=C/C1=NC(=C\N(C)C)/C(=O)O1`, the max response is 10.1% (active).
The same measure for `Cc1cc(Cl)ccc1C(=O)C1CCCN(C(=O)c2nonc2C)C1` (centres undefined): -0.841% (inactive); for `COCCC(=O)N1CCC(Oc2ccc(C(=O)NCc3ccon3)cc2)CC1`: 2.55% (inactive).
